Screening results as filed in PubChem.
The list is not random: actives were taken first. Their share in the collection is about 11%.
HP1b binding inh = inhibitors of HP1-beta chromodomain binding to methylated histone tails; P83916; AlphaScreen HP1-beta / biotin-H3K9me3 peptide binding; Potency, µM (top dose mostly 114 µM), hits mostly inhibitors; 390,000 tested, 0.56% active; AID 540317; also: nearly all actives have a fitted effect of over 70% in size
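AlphaScreen: HP1-beta (50 nM) preformed 30 min with biotin-H3(1-18)K9me3 peptide (50 nM) in PBS pH 7.4, 0.01% Tween-20. Compound added for 30 min at RT, then streptavidin donor/nickel chelate acceptor beads (10 ug/mL) for 30 min.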
BAZ2B inh = BAZ2B (human) inhibition; Q9UIF8; AlphaScreen BAZ2B-H3K14Ac peptide displacement; Potency, µM (highest dose often 114 µM), usual class: inhibitors; 360,000 tested, 4.4% active; also: nearly all actives have a fitted effect of over 60% in size
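AlphaScreen displacement of biotin-H3(5-23)K14Ac peptide (50 nM final) from BAZ2B (50 nM final) in PBS pH 7.4, 0.01% Tween-20; complex preformed 30 min RT, then compounds (top 110 uM) 30 min RT, beads 20 min dark.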
L3MBTL1 block = L3MBTL1 (human) inhibition; AID 485360; 230,000 tested, 0.66% active; Potency, µM (top dose mostly 57.1 µM), usual class: inhibitors; AlphaScreen L3MBTL1–H3K9me1 peptide binding; Q9Y468; also: nearly all actives have a fitted effect of over 60% in size
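Read-out is AlphaScreen signal from streptavidin donor and nickel chelate acceptor beads (10 ug/mL final each) bridging L3MBTL1 (50 nM) and biotinylated K9-monomethylated H3(1-15) peptide (75 nM), after 30 min compound exposure at room temperature.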
G9a block = inhibitors of human histone lysine methyltransferase G9a; G9a H3K9 monomethylation, AlphaScreen, 2 h; 350,000 tested, 8.8% active; Potency, µM (titrated, usually from 102 µM), actives largely listed as inhibitors; AID 504332; Q96KQ7; also: nearly all actives have a fitted effect of over 75% in size
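Using a bead-based AlphaScreen, monomethylated H3K9 product from 2 h room-temperature reactions (G9a 20 nM, peptide 500 nM, SAM 20 uM) was detected with 0.5 ug/mL rabbit anti-H3K9me1 antibody.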
JMJD2A Tudor = JMJD2A Tudor domain (human) inhibition; Potency, µM (titrated, usually from 114 µM), hits mostly inhibitors; AlphaScreen JMJD2A-Tudor / H3K4me3 peptide binding; 390,000 tested, 4.4% active; O75164; also: nearly all actives have a fitted effect of over 50% in size
A number is an active result; - = inactive; ? = inconclusive; . = no result given; [ ] = remark or other dose. Calls follow the shape of the dose curve; as a rule, active = well fitted inhibition curve with a large enough effect; inconclusive = small, poorly fitted or top-dose-only effect; inactive = no such curve, though single readings can be large or run the other way.

SMILES	HP1b binding inh	BAZ2B inh	L3MBTL1 block	G9a block	JMJD2A Tudor
CCc1nc2ccc(C(=O)NCCc3ccc(OC)cc3OC)cc2nc1CC	-	-	.	-	-
O=C(NCCCN1CCOCC1)C(=O)N/N=C/c1ccccc1Cl	-	-	-	.	-
COc1ccccc1NC(=O)CSc1nncn2c1cc1sccc12	-	-	.	-	-
Cc1nc2ccc(NC(=O)c3cc(S(=O)(=O)N(C)c4ccccc4)ccc3Cl)cc2s1	-	-	-	-	-
N#CC(C#N)=C1NC(N)=C(C#N)C(c2ccccc2)=C1C#N	.	?	.	3.5µM	.
COc1ccc(N2CCN(C(=O)CCc3c(C)nc4cc(-c5cccc(F)c5)nn4c3C)CC2)cc1	-	-	.	-	-
N#CCCN(Cc1cccnc1)C(=S)NC(=O)c1ccc(S(=O)(=O)N2CCCC2)cc1	-	-	-	28µM	-
COc1ccc(NS(=O)(=O)c2ccccc2C(=O)O)cc1	.	.	.	.	-
CN1CCN(S(=O)(=O)c2cccc(C(=O)Oc3ccc(C(C)(C)C)cc3)c2)CC1	-	?	-	50µM	?
CCS(=O)(=O)Nc1ccc(C2=NN(C(=O)c3ccccc3)C(c3cccs3)C2)cc1 (centres undefined)	-	79.4µM	.	28.2µM	-
COc1ccc(C)cc1NC(=O)COCc1cc(-c2ccc(F)cc2)on1	-	-	.	-	-
CN1CCN(C(=O)c2ccc(CSc3ccc(Cl)cc3)cc2)CC1	-	-	-	?	-
COc1ccc(C(=O)N/N=C/C(=O)c2ccccc2)cc1	-	-	.	-	-
O=C(Cc1ccccc1)NCC(=O)OCC(=O)c1ccc2ccccc2c1	-	.	.	.	-
O=c1c(-c2ccc(Cl)cc2)nc2cnc(N3CCNCC3)nc2n1-c1ccccc1	.	.	.	-[0.501 µM]	.
COc1ccc(S(=O)(=O)Oc2ccccc2C(=S)N2CCOCC2)cc1	.	-	.	25µM	.
CC(=O)c1ccc2c(c1)C1C=CCC1C(C(=O)O)N2 (centres undefined)	20µM	6.31µM	1.26µM	-[12.7 µM]	6.31µM
CC(CCCN(C)C)C(Cc1ccccc1)c1ccccc1 (centres undefined)	-	.	.	.	-
C/C(=N\NC(=O)c1cccc(S(=O)(=O)N2CCCC2)c1)c1cccs1	-	-	-	-	56µM
O=C(NCc1ccco1)c1ccc2c(c1)N(Cc1ccccc1)C(=O)CS2	-	?	.	-[12.7 µM]	-
Cc1noc(C)c1-c1ccc2ncnc(NCc3ccc(C(F)(F)F)cc3)c2c1	.	.	.	.	-
COC(=O)CSc1cnc2ccccc2n1	-	?	.	-	-
COc1ccccc1NC(C)=[N+](C)CCNS(=O)(=O)c1ccc(Cl)cc1	?	25µM	.	?	?
CCN1CCN(c2cc3c(cc2F)c(=O)c(C(=O)O)cn3C2CC2)CC1	-	?	-	32µM	-
CCN(CC)S(=O)(=O)c1ccc(N2CCCCC2)c(NC(=O)C2=COCCO2)c1	-	-	-	-	-
SMILES	HP1b binding inh	BAZ2B inh	L3MBTL1 block	G9a block	JMJD2A Tudor
O=S(=O)(Nc1ccc(O)c(NS(=O)(=O)c2ccccc2)c1)c1ccccc1	-	?	.	0.32µM	63µM
COc1ccc(N2CC(C(=O)OCC(=O)c3ccc(C)cc3)CC2=O)cc1 (centres undefined)	-	-	-	.	-
O=S(=O)(Nc1cccc2ccccc12)c1ccc2ccccc2c1	?	.	.	.	79µM
CCCC[n+]1c2ccccc2cc2ccccc21	-	56µM	.	1.3µM	40µM
CC(C)CC(=O)Nc1c(C(=O)N2CCN(c3ccccc3F)CC2)oc2ccccc12	-	?	.	-	?
COc1ccc(S(=O)(=O)N(CC(=O)Nc2ccc(F)c(Cl)c2)c2ccc(C)cc2)cc1OC	-	-	.	-	-
Cc1cccn2c(=O)c(C=O)c(Sc3ncccn3)nc12	-	-	-	40µM	-
Cc1cccc(N=Nc2cnc(N)s2)c1	?	?	-	28.2µM	44.7µM
CCN(CC)C(=O)CC(c1ccc(OC)cc1)c1c(OC)cc(OC)c2c(-c3ccccc3)cc(=O)oc12 (centres undefined)	-	.	.	.	?
Cc1ccc(C(C)C)c(OCC(=O)c2c(O)c3ccccc3oc2=O)c1	-	.	.	.	45µM
CC(C)NC(=O)C1CCC(Cn2c(=O)c3sccc3n(CC(=O)N3CCCC3)c2=O)CC1 (centres undefined)	-	-	.	-	-
CCOC(=O)C1Nc2ccc(OC(F)(F)F)cc2C2C=CCC12 (centres undefined)	?	.	.	.	25.1µM
COc1ccc(N2CCN(c3ncnc4sc(C(=O)NCC5CCCO5)c(C)c34)CC2)cc1 (centres undefined)	-	-	.	40µM	?
COc1ccc(S(=O)(=O)CC(=O)c2cc3cccc(C)c3oc2=O)cc1	-	-	.	50.1µM	-
